# Source: PubChem BioAssay AID588850 (Sanford-Burnham Center for Chemical Genomics, 2011)
# About 3,100 (0.86%) of roughly 360,000 compounds were called active.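 The calls were made as follows: active = at least 50% inhibition at 5 µM, scaled per plate between neutral and stimulator controls; inactive = the rest.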 The sample as a whole holds a higher share of actives than the screen did.
# Assay: NF-kB reporter blockers in CF airway cells – cell-based, GFP fluorescence, uHTS, primary screen (AID 588850);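 also: PAF is a Pseudomonas aeruginosa culture filtrate used as stimulus; plate controls were PAF-stimulated DMSO wells for no effect and unstimulated DMSO wells for full effect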
# Settings: KKLEB NF-kB-GFP reporter, PAF-induced, GFP fluorescence overnight; at 5 µM; active compounds read high
row,Structure (SMILES),inhibition
1,CC1(C)C(c2ccccc2)=NC(c2cccnc2)=[N+]1[O-],7.5% (inactive)
2,CN1CCc2cc3c(cc2[C@H]1[C@@H]1OC(=O)c2c1ccc1c2OCO1)OCO3,15.1% (inactive)
3,CC[N+](CC)(CC)CCCCCCCCCC[N+](CC)(CC)CC,9.5% (inactive)
4,CCOC(=O)c1cccc(C2=C(CNC(=O)c3ccncc3)[C@H]3CC[C@@H](C2)N3Cc2ccccc2)c1,2.6% (inactive)
5,CN(C)CC1CCCCC1=O (stereo not given),6% (inactive)
6,CCC(C)(O)C(=O)OC1C(=O)OC2CC3C(C)=CC(=O)C(O)C3(C)C3C4(O)OCC23C1C(C)C4O (stereo not given),91.3% (active)
7,CC(C)(C)c1ccc(OC(=O)N2CCCCC2)cc1,16% (inactive)
8,CCOP(=S)(OCC)SCOC(=O)NCC(=O)OC,-6.4% (inactive)
9,O=C1NC(=O)N(CCc2ccc(F)cc2)C(=O)/C1=C/C=C/c1ccccc1,101% (active)
10,CCOP(=O)(OCC)C(NC(=O)NC)C(N)=O (stereo not given),-12.3% (inactive)
11,N=c1ccccn1Cc1ccccc1,14.3% (inactive)
12,O=C(CCN1CCCCC1)NCC(=O)Nc1ccc(Br)cc1C(=O)c1ccccc1,-1.9% (inactive)
13,O=C(CCC(=O)N1C[C@H]2C[C@@H](C1)c1cccc(=O)n1C2)NCc1ccccc1C(F)(F)F,-6.7% (inactive)
14,CCC1(C)CC(CCNCc2ccc(N(C)C)cc2)(c2ccc(F)cc2)CCO1 (stereo not given),22.8% (inactive)
15,C[C@]12CC[C@H](O)C[C@H]1CC[C@@H]1C2CC[C@]2(C)[C@@H](C3=CC(=O)OC3)[C@@H](O)C[C@]12O (stereo not given in full),53.2% (active)
16,CCCCCCCCCCCCn1ccc(=N)cc1,61.8% (active)
17,CC1=C2C(=O)C3C(CC=C4CC(OC5OC(O)C(O)C(O)C5CO)CCC43C)C2CCC12OC1CC(C)CNC1C2C (stereo not given),7.6% (inactive)
18,CC=C(C)C(=O)OC1CCN2CC=C(COC(=O)C(O)(C(C)OC)C(C)(C)O)C12 (stereo not given),1.6% (inactive)
19,CCOC(=O)CC1=C(C(=O)OCC)C2(C(=O)N1)C(C(=O)OC)=C(N)Oc1ccccc12 (stereo not given),-14% (inactive)
20,COC(=O)C1=C(c2ccccc2)C[C@@H]2CC[C@H]1N2C(=O)N1CCCCC1,-2.3% (inactive)
21,COC(=O)COc1cc(C)cc2oc(=O)c3c(c12)CCCC3,5.1% (inactive)
22,CC(C)Oc1cccc(C(=O)C2CCCN(C3CCOCC3)C2)c1 (stereo not given),-10.1% (inactive)
23,Cc1cccc(NC(=O)OC2CN3CCC2CC3)c1 (stereo not given),9% (inactive)
24,COc1cccc(C(c2nnnn2-c2ccc3c(c2)OCCO3)N2CCC3(CC2)C(=O)NCN3c2ccccc2)c1OC (stereo not given),-0.8% (inactive)
25,CC(CC(C#N)(c1ccccc1)c1ccccc1)N1CCCCC1 (stereo not given),7.8% (inactive)

row,Structure (SMILES),inhibition
1,COC1C(O)C(C)OC(OC2CCC3(C=O)C(CCC4C3CCC3(C)C(C5=CC(=O)OC5)CCC43O)C2)C1O (stereo not given),91.1% (active)
2,O=c1[nH]c2ccccc2n1C1CCN(C(c2ccnc3ccccc23)c2nnnn2Cc2ccccc2)CC1 (stereo not given),39.9% (inactive)
3,COc1c(O)ccc2c1-c1c3c(cc4c1C(C2)N(C)CC4)OCO3 (stereo not given),-18.7% (inactive)
4,COc1ccc(-n2nnnc2C(c2cccc3ccccc23)N2CCC(n3c(=O)[nH]c4ccccc43)CC2)cc1 (stereo not given),53.2% (active)
5,COC(=O)C1=C(c2cccc(OCc3ccccc3)c2)C[C@@H]2CC[C@H]1N2C(=O)NCc1ccc(Br)cc1,6.2% (inactive)
6,COC(=O)C1=C(c2ccccc2OCc2ccccc2)C[C@@H]2CC[C@H]1N2C(=O)NCc1ccc(OC)cc1,-7.5% (inactive)
7,CC(=O)OC1C2(CC3N4C(=O)C5(CO)SSC4(CC31O)C(=O)N5C)OC(C)C(C)(C)C2=O (stereo not given),88.5% (active)
8,CN(C)S(=O)(=O)c1cc(C(=O)N2CCC(C(=O)O)(c3ccccc3)CC2)ccc1Cl,7.2% (inactive)
9,O=c1[nH]c2ccccc2n1C1CCN(C(c2ccccc2)c2nnnn2Cc2ccccc2)CC1 (stereo not given),85.1% (active)
10,Cc1ccc(-c2nn(CCC#N)cc2C(=O)O)cc1C,13.3% (inactive)
11,CN(C)CC1Oc2ccccc2OC1(O)c1ccccc1 (stereo not given),75.7% (active)
12,O=c1c2ccccc2[nH]c(=S)n1-c1cccc(Cl)c1,-27.2% (inactive)
13,CC12CCC(O)CC1CCC1C2CCC2(C)C(C(=O)CC(O)C(F)(F)F)CCC12 (stereo not given),9.6% (inactive)
14,Cc1cc(C)c2c(c1)NP(=S)(c1ccccc1)N2 (stereo not given),24.3% (inactive)
15,O=C1NCN(c2ccccc2)C12CCN(C(c1cccs1)c1nnnn1C1CCCCC1)CC2 (stereo not given),-6.5% (inactive)
16,CCOC(=O)C1(Cc2ccc(Cl)cc2)CCN(C(C)CCn2cccn2)CC1 (stereo not given),29.4% (inactive)
17,CN(C)CCCN=Cc1c(O)n(Cc2ccco2)c(=O)[nH]c1=O,13.6% (inactive)
18,CC(=CCOc1ccc2ccc(=O)oc2c1)C1=CC(=O)C(C)(C)O1,75.5% (active)
19,C=CCN1C(=O)C2(C(C(=O)OCC)=C(N)Oc3c2c(=O)oc2ccccc32)c2ccccc21 (stereo not given),-5.7% (inactive)
20,Cc1nn(-c2ccccc2)c(C)c1NC(=O)COC(=O)Cc1ccccc1,5.1% (inactive)
21,CSCCC(c1nnnn1C(C)(C)C)N1CCC(n2c(=O)[nH]c3ccccc32)CC1 (stereo not given),-10.2% (inactive)
22,CC1=C(C(=O)Nc2ccccc2)SCCO1,-0.6% (inactive)
23,O=C1NC(=O)C(Cc2ccccc2)C(=O)N1,-11% (inactive)
24,c1cncc(CNC2=NCCC2)c1,13.7% (inactive)
25,CN(C)C(=O)Oc1ccc(NC(=O)N2CCOCC2)cc1,-9.2% (inactive)
